Laboratory results as given in PubChem BioAssay (NCATS).
Results filed as inconclusive are left out. Active and inactive are the calls of the source. The call rests on the fitted dose curve; in most records, active means well fitted curve in the direction sought with a large enough effect; inconclusive means small, poorly fitted or top-dose-only effect, or another doubt; inactive means no such curve, though single readings can be large; an effect the other way counts as inactive or inconclusive.

Columns and labels:
[1] = MultiTox-Fluor Cytotoxicity Assay - LYMP1-001 - Dead Cells (AID 946); settings: LYMP1-001 lymphoblastoid cells, dead-cell protease fluorescence; series mostly up to 92.2 µM
Procedure, shortened: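 LYMP1-001 lymphoblastoid cells (2500/well) treated 16 h at 37 C. Dead-cell protease cleavage of bis-AAF-R110 read at Ex/Em 485/520. Normalized to DMSO and 15 uM tetraoctylammonium bromide; AC50 from Hill fits.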

[2] = MultiTox-Fluor Cytotoxicity Assay - LYMP1-001 - Live Cells (AID 947); settings: LYMP1-001 lymphoblastoid cells, live-cell protease fluorescence viability; series mostly up to 92.2 µM
[3] = Cell Viability - LYMP1-002 - Assay at 16 hr (AID 948); settings: LYMP1-002 lymphoblastoid cell viability; series mostly up to 92.2 µM
Procedure, shortened: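 ATP luminescence (CellTiter-Glo) was measured after 16 hr compound exposure at 37 C of 2500 lymphoblastoid LYMP1-002 cells per well. Concentration-response curves were fitted with the Hill equation to give AC50.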

[4] = MultiTox-Fluor Cytotoxicity Assay - LYMP1-002 - Live Cells (AID 955); settings: LYMP1-002 lymphoblastoid live-cell protease fluorescence viability; series mostly up to 46.1 µM
Procedure, shortened: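 Cytotoxicity in the human lymphoblastoid line LYMP1-002 is measured as loss of live-cell protease activity after 16 h treatment in complete culture medium. AC50 is derived from Hill-equation fits of qHTS concentration-response data.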

[5] = MultiTox-Fluor Cytotoxicity Assay - LYMP1-003 - Dead Cells (AID 961); settings: LYMP1-003 lymphoblastoid cells, dead-cell protease fluorescence; series mostly up to 92.2 µM; further: nearly all actives have a fitted effect of over 70% in size
Procedure, shortened: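 LYMP1-003 human lymphoblastoid cells (2500/well) exposed to compound 16 h at 37 C in complete medium; dead-cell protease read with bis-AAF-R110 fluorescence (Ex/Em 485/520) after 60 min at room temperature. Normalized to DMSO and 15 uM tetraoctylammonium bromide; AC50 from Hill fit.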

[6] = MultiTox-Fluor Cytotoxicity Assay - LYMP1-003 - Live Cells (AID 962); settings: LYMP1-003 lymphoblastoid cells, MultiTox-Fluor live-cell protease fluorescence; series mostly up to 92.2 µM;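 further: cytotoxic hits lower the live-cell protease signal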
Procedure, shortened: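 Cells plated at 2500 per well and incubated 5 hr; compounds added and incubated 16 hr at 37 C; MultiTox-Fluor reagent added for 60 min at room temperature; fluorescence of liberated AFC measured at 405/510 nm.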

[7] = Cell Viability - LYMP1-003 - Assay at 24 hr (AID 963); settings: LYMP1-003 lymphoblastoid cell viability; series mostly up to 92.2 µM
Procedure, shortened: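 Acute toxicity in LYMP1-003 lymphoblastoid cells: 24 hr compound treatment at 37 C, ATP measured with CellTiter-Glo after 30 min at room temperature. AC50 derived by fitting the Hill equation to qHTS titrations.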

[8] = Cell Viability - LYMP1-003 - Assay at 40 hr (AID 964); settings: LYMP1-003 lymphoblastoid viability; series mostly up to 92.2 µM; further: nearly all actives have a fitted effect of over 60% in size
Procedure, shortened: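 This qHTS cytotoxicity screen treats human lymphoblastoid cells (LYMP1-003) with compounds for 40 hr and quantifies cellular ATP via luciferase luminescence.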

[9] = Cell Viability - LYMP2-003 (AID 965); settings: LYMP2-003 lymphoblastoid cell viability; series mostly up to 92.2 µM;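 further: cells exposed to compounds for 24 h before reading; nearly all actives have a fitted effect of over 50% in size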
Procedure, shortened: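 CellTiter-Glo luminescence quantified ATP loss after 24 h compound treatment of LYMP2-003 lymphoblastoid cells at 37 C. Titration series were fitted with the standard Hill equation to give AC50.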

[10] = MultiTox-Fluor Cytotoxicity Assay - LYMP1-002 - Dead Cells (AID 960); settings: LYMP1-002 lymphoblastoid cells, dead-cell protease fluorescence; series mostly up to 46.1 µM; further: nearly all actives have a fitted effect of over 60% in size
Procedure, shortened: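 Acute cytotoxicity in a human lymphoblastoid line is scored as rising dead-cell protease signal after 16 hr exposure at 37 C, measured fluorometrically (485/520).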

Measured: Potency

CCCCOCCOCCSC#N
not listed: [10]
inactive: all other assays above

O=CNc1ccccc1
not listed: [10]
inactive: all other assays above

COc1ccc(N=[N+]([O-])c2ccc(OC)cc2)cc1
not listed: [2] | [10]
inactive: all other assays above

C=CCCCCCC
not listed: [2]
inactive: all other assays above

Cc1ccc(C)c([N+](=O)[O-])c1
not listed: [2]
inactive: all other assays above

CN(C)CCCCl
not listed: [2] | [10]
inactive: all other assays above
